From PubChem BioAssay AID651871 (Sanford-Burnham Center for Chemical Genomics, 2012)
Values joined by “and” are separate entries in the source; they are usually repeats but may differ in a detail not shown here. Equal values may be shown once.

What follows are compounds tested on HL-1 (assay: cardiomyocyte survival under oxidative or metabolic stress – cell-based, panel, H9c2 and HL-1, ATP luminescence, set 2, SAR follow-up (AID 651871;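 note: cells exposed to stressor for 2 h before ATP readout; reference of the scale not given here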)). Conditions: H9c2/HL-1 cardiomyocytes, 2-deoxyglucose stress, with 2-deoxyglucose, run 11, at 79 µM (top of the series).

Question: For COc1ccc2nc(-c3cc(OC)c(OC)c(OC)c3)cc(C(=O)NCC(=O)Nc3ccc(C(C)=O)cc3)c2c1, which activity (protection/inhibition) is on record?
Answer: 89%

Question: CCOC(=O)c1cccc(NC(=O)CNC(=O)c2cc(-c3cc(OC)c(OC)c(OC)c3)nc3ccccc23)c1 was tested. Which activity (protection/inhibition) did it give?
Answer: 66.5%

Question: How did the activity (protection/inhibition) turn out when COc1ccc2c(c1OC)C(=O)N1c3ccccc3C(=O)N(Cc3cccc(Cl)c3Cl)C21 (stereo not drawn) was run?
Answer: 42.6% and -9.56%
